Reference: the supplement of paper PMC8728848
Only a selection was taken, and the strongest signals are over-represented in it overall.

These substances were tested on Gal(b1-3)GlcNAc(b1-3)Gal(b1-4)Glc (assay: glycan array binding signal (z-score within array); higher = stronger binding). Settings: glycan notation: IUPAC condensed, linker removed.
Procedure, shortened: (§1)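 Glycan array data were curated from 3228 arrays in the Consortium for Functional Glycomics database and kept only where the protein sequence was available. Glycan names were converted to IUPAC-condensed notation, and columns mapping to the same glycan were averaged. The binding signal is a within-array Z-score, averaged across arrays of the same protein sequence at different concentrations or buffers and across linkers. Negative Z-scores can be read as non-binding.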

Sequence of Aggrecan (Rattus norvegicus), NP_071526 (chain, as listed by the source): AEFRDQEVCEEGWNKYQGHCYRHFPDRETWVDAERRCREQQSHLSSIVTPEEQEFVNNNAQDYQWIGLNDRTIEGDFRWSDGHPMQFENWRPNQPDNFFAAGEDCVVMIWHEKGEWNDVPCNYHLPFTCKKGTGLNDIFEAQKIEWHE
Sequence of Regenerating Gene IV (Homo sapiens), Q9BYZ8 (Q9BYZ8 whole entry, looked up): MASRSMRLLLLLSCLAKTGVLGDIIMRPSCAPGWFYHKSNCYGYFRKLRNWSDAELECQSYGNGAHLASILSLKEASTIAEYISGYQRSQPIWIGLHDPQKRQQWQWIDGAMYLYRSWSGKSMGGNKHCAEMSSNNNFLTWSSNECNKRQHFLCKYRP
Sequence of Neurocan (Homo sapiens), O14594 (O14594 other isoform, or with tags, fused parts or gaps): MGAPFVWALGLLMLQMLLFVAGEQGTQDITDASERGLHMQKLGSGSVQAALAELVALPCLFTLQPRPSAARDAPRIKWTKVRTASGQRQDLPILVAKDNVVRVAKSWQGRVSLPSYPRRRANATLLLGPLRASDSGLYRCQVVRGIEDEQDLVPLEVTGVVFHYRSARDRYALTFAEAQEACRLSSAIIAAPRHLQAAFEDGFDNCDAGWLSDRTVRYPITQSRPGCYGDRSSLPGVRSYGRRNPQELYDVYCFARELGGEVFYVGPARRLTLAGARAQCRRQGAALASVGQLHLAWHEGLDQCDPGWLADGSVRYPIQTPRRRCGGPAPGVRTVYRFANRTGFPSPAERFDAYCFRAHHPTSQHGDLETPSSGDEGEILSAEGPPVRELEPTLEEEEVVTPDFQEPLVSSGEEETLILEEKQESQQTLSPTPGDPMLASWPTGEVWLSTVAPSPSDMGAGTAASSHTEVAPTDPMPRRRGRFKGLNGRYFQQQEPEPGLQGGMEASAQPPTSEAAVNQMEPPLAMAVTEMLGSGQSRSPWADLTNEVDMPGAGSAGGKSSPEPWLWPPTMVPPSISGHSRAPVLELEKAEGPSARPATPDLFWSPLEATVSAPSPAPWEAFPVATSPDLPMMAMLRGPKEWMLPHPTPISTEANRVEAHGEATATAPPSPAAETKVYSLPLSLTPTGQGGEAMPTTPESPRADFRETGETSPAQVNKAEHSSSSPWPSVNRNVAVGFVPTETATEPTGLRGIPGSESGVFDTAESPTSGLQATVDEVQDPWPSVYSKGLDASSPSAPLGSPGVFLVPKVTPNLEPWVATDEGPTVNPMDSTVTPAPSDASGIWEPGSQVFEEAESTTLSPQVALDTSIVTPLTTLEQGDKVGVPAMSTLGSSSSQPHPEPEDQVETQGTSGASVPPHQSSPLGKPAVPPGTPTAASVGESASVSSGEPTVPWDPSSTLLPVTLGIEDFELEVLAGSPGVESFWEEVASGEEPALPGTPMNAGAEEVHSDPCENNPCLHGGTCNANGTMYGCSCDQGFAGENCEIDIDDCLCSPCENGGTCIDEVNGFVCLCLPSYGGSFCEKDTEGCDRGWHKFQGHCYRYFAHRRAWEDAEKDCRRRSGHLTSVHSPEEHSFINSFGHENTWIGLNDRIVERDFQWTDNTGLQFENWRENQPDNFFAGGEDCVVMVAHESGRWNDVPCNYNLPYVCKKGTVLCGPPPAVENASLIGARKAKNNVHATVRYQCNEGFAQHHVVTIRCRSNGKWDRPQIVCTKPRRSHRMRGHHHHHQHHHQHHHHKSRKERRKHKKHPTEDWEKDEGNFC
Sequence of C3b (Homo sapiens), P01024 (P01024 23-667): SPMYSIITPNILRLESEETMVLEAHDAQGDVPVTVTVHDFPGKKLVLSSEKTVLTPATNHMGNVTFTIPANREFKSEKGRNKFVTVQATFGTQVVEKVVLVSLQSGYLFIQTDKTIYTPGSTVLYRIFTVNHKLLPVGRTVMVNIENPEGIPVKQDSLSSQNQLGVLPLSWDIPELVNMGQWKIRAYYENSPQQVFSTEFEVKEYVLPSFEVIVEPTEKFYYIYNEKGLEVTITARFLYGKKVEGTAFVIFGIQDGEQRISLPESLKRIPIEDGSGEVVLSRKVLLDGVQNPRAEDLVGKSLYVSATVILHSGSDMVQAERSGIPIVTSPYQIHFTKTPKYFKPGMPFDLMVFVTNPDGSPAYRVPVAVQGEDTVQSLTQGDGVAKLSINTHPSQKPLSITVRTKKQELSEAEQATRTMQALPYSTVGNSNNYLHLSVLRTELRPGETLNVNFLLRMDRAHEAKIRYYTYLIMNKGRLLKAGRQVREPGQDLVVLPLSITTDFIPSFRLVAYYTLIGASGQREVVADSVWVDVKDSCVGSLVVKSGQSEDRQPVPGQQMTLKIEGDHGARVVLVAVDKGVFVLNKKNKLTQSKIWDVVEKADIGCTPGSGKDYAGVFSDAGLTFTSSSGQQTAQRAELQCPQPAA
Sequence of Avaren (Actinomycete K97) (chain, as listed by the source): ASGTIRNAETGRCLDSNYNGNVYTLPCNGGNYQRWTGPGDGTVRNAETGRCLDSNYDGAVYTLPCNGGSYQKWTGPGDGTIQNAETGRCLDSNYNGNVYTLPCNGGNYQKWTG
Sequence of 6RG (Lolium perenne) (chain, as listed by the source): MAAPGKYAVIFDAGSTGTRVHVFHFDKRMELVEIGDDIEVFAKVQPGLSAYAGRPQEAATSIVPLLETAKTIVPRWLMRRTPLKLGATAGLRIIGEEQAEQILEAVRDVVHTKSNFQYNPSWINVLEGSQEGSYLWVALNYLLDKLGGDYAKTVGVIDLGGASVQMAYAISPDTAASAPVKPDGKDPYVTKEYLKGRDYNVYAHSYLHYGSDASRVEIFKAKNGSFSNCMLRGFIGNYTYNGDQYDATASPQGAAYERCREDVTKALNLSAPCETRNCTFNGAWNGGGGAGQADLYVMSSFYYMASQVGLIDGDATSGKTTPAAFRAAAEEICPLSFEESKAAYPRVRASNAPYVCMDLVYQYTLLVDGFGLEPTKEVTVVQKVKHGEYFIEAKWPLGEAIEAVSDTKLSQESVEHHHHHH

First: Aggrecan (Rattus norvegicus), NP_071526
Second: 6RG (Lolium perenne)
The “glycan array binding signal (z-score)” value of the first is lower: 0.002 for the first, 6.36 for the second.

Avaren (Actinomycete K97) was tested, and the “glycan array binding signal (z-score)” value was 0.952.

The substances below were run on Gal(b1-3)[Fuc(a1-4)]GlcNAc(b1-3)Gal(b1-3)[Fuc(a1-4)]GlcNAc in the same assay as above. Settings: glycan notation: IUPAC condensed, linker removed.
Procedure, shortened: as §1

Compared with Aggrecan (Rattus norvegicus), NP_071526, Neurocan (Homo sapiens), O14594 is higher in “glycan array binding signal (z-score)” value: 0.137 for the first, 2.48 for the second.

Compared with C3b (Homo sapiens), P01024, “Regenerating Gene IV (Homo sapiens), Q9BYZ8” is lower in “glycan array binding signal (z-score)” value: 0.483 for the first, -0.411 for the second.
